The full ranking holds about 25,000 sequences; the median of “ln(normalized median fluorescence intensity)” is about 6.7, and the highest 2% start at about 10. The sample as a whole holds a higher share of the highest values than the screen did.

In this experiment the test system is PfHDP1 homeodomain (GST-tagged). In words: gcPBM binding intensity (ln(normalized median fluorescence intensity)); higher = stronger DNA binding. In a few lines: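 Alexa488 anti-GST antibody, scanned at 488 nm, detected GST-tagged P. falciparum DNA-binding domains that had been expressed in E. coli and incubated for 1 h on an Agilent 4 × 180k array. The array carried primer-extended double-stranded 36-bp intergenic genomic probes and negative controls. Binding intensity is the highest Masliner-normalised natural-log median intensity across replicate spots of either orientation of each probe.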
Take “CCATAATATTATAGACGTACGAATATATATAAAAGA [XGTACX_site7295]”: the “gcPBM binding intensity (ln)” value amounted to 7.24.

As for “AATCGAAATCGTGCACGGACACATGCAGTAGCCGAG [XGTACX_site6001]”, the “gcPBM binding intensity (ln)” value amounted to 10.2.

For “TTTATATTCTTAAGTGTGCACTATATATATATATAT [GTGCAC_site9719]”, the “gcPBM binding intensity (ln)” value was found to be 10.5.

As to “ATAATAATATATATTACACACGCATCGTTCATTTAT [CACACA_site8752]”, the “gcPBM binding intensity (ln)” value is 7.06.

“TATTTATAGATATATACACACATATACATATTGTTT [CACACA_site7611]”: the “gcPBM binding intensity (ln)” value worked out at 6.63.

Turning to “TATATATAATATTATACACACATATATGCATAATAT [CACACA_site54]”, the “gcPBM binding intensity (ln)” value was determined as 7.56.

On to “TATACAAACTATGATGCACACATATATATATGTATA [CACACA_site8327]”, for which the “gcPBM binding intensity (ln)” value was found to be 8.97.

In the case of “AACAATTAGAACTTTGCACACTTCTATATATTTTGT [CACACA_site674]”, the “gcPBM binding intensity (ln)” value was determined as 10.2.

For “AATGTAGAAATGGGTGCACACACATATATAATATAT [CACACA_site8799]”, the “gcPBM binding intensity (ln)” value was determined as 10.2.

For the sequence “ATATTTAAATTTTGCACACGCATATGAAATTAGGAC [CACACA_site1035]”, the “gcPBM binding intensity (ln)” value came out at 10.5.

As for “ATAAATTTTTTATGAACACACAAATACACCCACTCA [CACACA_site5465]”, the “gcPBM binding intensity (ln)” value came to 7.07.

With “ATACATATATATGTGTGTACATATGTGTATACATTT [XGTACX_site6544]”, the “gcPBM binding intensity (ln)” value came to 6.84.

In the case of “AGTATAAATAAATCATAAACATATATATATATATAT [GTGCAC_negctrl_site356]”, the “gcPBM binding intensity (ln)” value was determined as 9.35.

Regarding “GTGTACAGTTTTTGCACACATATAAATAAAAAAAAG [CACACA_site3599]”, the “gcPBM binding intensity (ln)” value is 10.2.

Regarding “AAGCCTTAAAAGGAAAGTACGTATATATATATATAT [XGTACX_site8559]”, the “gcPBM binding intensity (ln)” value amounted to 9.48.

As to “ATTCTATATATGTGCACACAAAAGATATATATATAT [CACACA_site2124]”, the “gcPBM binding intensity (ln)” value is 11.4.

Take “AATACTAAAAAGTGTACACATACATAAAAAATTGCA [CACACA_site5620]”: the “gcPBM binding intensity (ln)” value is 7.24.

As for “TTATATTAAAAAAGATGTACGTTTAGGAAAAATATA [XGTACX_site7456]”, the “gcPBM binding intensity (ln)” value came to 6.53.

In the case of “ATTAAATGTATGACTTGTACATAAAATAAAAAAAAA [XGTACX_site6555]”, the “gcPBM binding intensity (ln)” value stood at 6.56.

In the case of “TATACCAGTTTTAAAAGTACTTGTGCATAAAAAATA [XGTACX_site4794]”, the “gcPBM binding intensity (ln)” value is 11.

With “CATATACTTCTGTGCACACGAATATTTTTCTTCTTC [CACACA_site1407]”, the “gcPBM binding intensity (ln)” value was determined as 11.2.

Regarding CATGAATATTTTAATGTGCACATTTATCATTATATG, the “gcPBM binding intensity (ln)” value was 10.6.

For the sequence “AAAGTTTTTATAAAAAAAAAAATAAATACCATATAT [XGTACX_negctrl_site113]”, the “gcPBM binding intensity (ln)” value was determined as 6.5.

“ATATATGAAAATATATGTACACAACATATAAAATAG [XGTACX_site5132]”: the “gcPBM binding intensity (ln)” value amounted to 6.63.

“TTATTTAAATATTGATGTACTCTCCTTATTATAATA [XGTACX_site1240]”: the “gcPBM binding intensity (ln)” value came out at 6.76.

For “ATTTTATTTATATACACACACATATATATATTATAT [CACACA_site822]”, the “gcPBM binding intensity (ln)” value was found to be 7.09.

On to “ATATATATTATTTCTACACACATATATATAATATGT [CACACA_site3374]”, for which the “gcPBM binding intensity (ln)” value was 6.9.

With “TATAAATAAAAATATACACACTGTATTATTGTAATA [CACACA_site7721]”, the “gcPBM binding intensity (ln)” value turned out to be 6.24.

As for “ATAATACATATAGAAGGTACACTATTATTTTCCTGA [XGTACX_site903]”, the “gcPBM binding intensity (ln)” value came out at 6.13.

Take “GTTAAAATTGGGGACGCATGTTCCTTTCCTTTTTTT [TGCATGCA_site1002]”: the “gcPBM binding intensity (ln)” value amounted to 5.83.

In the case of “CCACAAGTATATAGTAGTACAATTTTTTTCTCTTTA [XGTACX_site4403]”, the “gcPBM binding intensity (ln)” value was found to be 6.12.

For the sequence “TAAAAAATAAATATATGTACATATTTATTTTTTTTT [XGTACX_site850]”, the “gcPBM binding intensity (ln)” value was 6.19.

As for “TAGAAGCATCATTTTACACACATGCAAATGTAAACT [CACACA_site6973]”, the “gcPBM binding intensity (ln)” value is 6.66.

“GATATATAATATAATACACACATTTTATGAATGTAA [CACACA_site24]”: the “gcPBM binding intensity (ln)” value was 6.54.

Turning to “TATTTTGTATTCATTTGTCACATATAATAGATAGGA [TGCATGCA_negctrl_site9]”, the “gcPBM binding intensity (ln)” value stood at 6.82.

Regarding “GATAATAATAAACAACCACACACAAAAAAACAAAAA [CACACA_site9074]”, the “gcPBM binding intensity (ln)” value was 7.01.

With “TTTTTTTTTTATGAAAGTACATATGAAAAATACGAA [XGTACX_site3451]”, the “gcPBM binding intensity (ln)” value came out at 6.53.

As to “CACTTCATAAAAATTGCACACATATAATAATGTACA [CACACA_site8692]”, the “gcPBM binding intensity (ln)” value came out at 10.1.

Regarding “TCTTCATAAAAATAAAGTACATTATATATATAAATA [XGTACX_site3775]”, the “gcPBM binding intensity (ln)” value turned out to be 6.37.

On to “CATTAACAAATAAATGCACACATATATATAAATAAT [CACACA_site7892]”, for which the “gcPBM binding intensity (ln)” value worked out at 9.2.

For the sequence “TATTAATAAATATGTTTACACACGAAAATACATTTT [CACACA_site1012]”, the “gcPBM binding intensity (ln)” value came out at 6.35.

Take “TTTATTTTATCATTTGCACACGCACCCCCACATAAA [CACACA_site8007]”: the “gcPBM binding intensity (ln)” value was 10.2.

With “TATCAAAATAAATGCACACAAATTGCACATATCTAT [CACACA_site1097]”, the “gcPBM binding intensity (ln)” value came to 10.7.

Turning to “AAAAAAAAAGTATATATATATTTAAGGAATTCTCTC [GTGCAC_negctrl_site454]”, the “gcPBM binding intensity (ln)” value came out at 6.33.
